PubChem BioAssay (NCATS)
Results filed as inconclusive are left out. Calls of active or inactive are those of the source. Calls come from the whole dose curve; as a rule, active = well fitted inhibition curve with a large enough effect; inconclusive = small, poorly fitted or top-dose-only effect; inactive = flat fitted curve, though single readings scatter.

Experiments:
[1] = test system: CRL-7250; assay: Cytotoxic Profiling of Annotated Libraries Using Quantitative High-Throughput Screening (AID 1296008); details: Five cell lines viability, CellTiter-Glo ATP luminescence, 48-72 h; max response: hits give low values; for max response: % is set by controls: 0 for no effect and ±100 for the full control effect
Method in brief: (§1)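 Cells exposed to compounds for 48 or 72 hr at 37 degrees Celsius. Viability read as ATP-coupled luminescence with CellTiter-Glo after 10 min at room temperature.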

[2] = test system: HEK293; assay: as above; details: Five cell lines viability, CellTiter-Glo ATP luminescence, 48-72 h; max response: hits give low values
Method in brief: as §1

[3] = test system: HaCat; assay: as above; details: Five cell lines viability, CellTiter-Glo ATP luminescence, 48-72 h; max response: hits give low values
Method in brief: as §1

[4] = test system: KB-3-1; assay: as above; details: Five cell lines viability, CellTiter-Glo ATP luminescence, 48-72 h; max response: hits give low values
Method in brief: as §1

[5] = test system: NIH3T3; assay: as above; details: Five cell lines viability, CellTiter-Glo ATP luminescence, 48-72 h; max response: hits give low values
Method in brief: as §1

[6] = test system: CRL-7250; assay: qHTS assay to identify novel small-molecules to repurpose for Merkel cell carcinoma treatment (AID 1296009); details: MCC and control cell lines, CellTiter-Glo viability, 72 h; at 44.8 µM (top of the series) unless noted
Method in brief: (§2)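 Dose-response viability screen; 72 hr exposure at 37 degree celsius; CellTiter-Glo added, 10 min room temperature, luminescence read; RLUs scaled between no-cell and DMSO wells.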

[7] = test system: HACAT; assay: as above; details: MCC and control cell lines, CellTiter-Glo viability, 72 h; at 44.8 µM (top of the series) unless noted
Method in brief: as §2

[8] = test system: HEK293T; assay: as above; details: MCC and control cell lines, CellTiter-Glo viability, 72 h; at 44.8 µM (top of the series) unless noted
Method in brief: as §2

Measured: max response
Note: nearly all actives have a fitted effect of over 60% in size.

Clc1ccc(OCC2=NCCN2)cc1Cl
inactive: [1] | [2] | [3] | [4] 6.44% | [5] | [6] | [7] | [8]

C[C@@H]1C(=O)O[C@H]2[C@H](O)[C@@]34[C@@H]5OC(=O)[C@@]3(O[C@@H]3OC(=O)[C@@H](O)[C@@]34[C@H](C(C)(C)C)[C@H]5O)[C@@]12O
inactive: [1] -6.45% | [2] -8.33% | [3] | [4] | [5] | [7] inactive [at 17.4 µM]

N#C[C@@H](O[C@@H]1O[C@H](CO[C@@H]2O[C@H](CO)[C@@H](O)[C@H](O)[C@H]2O)[C@@H](O)[C@H](O)[C@H]1O)c1ccccc1
inactive: [1] 3.46% | [2] 4.21% | [3] | [4] 5.22% | [5] | [7] inactive [at 17.4 µM]

O=C(O)c1ccnc2cc(C(OCCN3CCCCC3)c3ccccc3Cl)[nH]c12 (configuration not stated)
inactive: [1] | [2] | [3] | [4] | [5] -0.205% | [6] | [7] | [8]

N#CC(OC1OC(COC2OC(CO)C(O)C(O)C2O)C(O)C(O)C1O)c1ccccc1 (configuration not stated)
inactive: [1] | [2] | [3] | [4] 9.88% | [5] | [6] inactive [at 17.4 µM] | [7] inactive [at 17.4 µM] | [8] inactive [at 17.4 µM]

O=C(N1CCOCC1)N1CCN(c2ccc(Cl)cc2)CC1
inactive: [1] | [2] -0.253% | [3] | [4] 6.75% | [5] | [6] | [7]

CN[C@H]1[C@H](O)[C@H](O[C@@H]2[C@@H](O)[C@H](O[C@H]3O[C@H]([C@H](C)O)[C@@H](O)[C@H](O)[C@H]3N)[C@@H](N)C[C@H]2N)OC[C@@]1(C)O
inactive: [1] | [2] -1.94% | [3] | [4] 3.55% | [5] 4.53% | [6] | [7]

Cc1c(Cl)cccc1S(=O)(=O)Nc1nc(CC(=O)N2CCN(C)CC2)cs1
inactive: [1] 0.391% | [2] -10.3% | [3] | [4] | [5] | [7]

CCN1C[C@]2(COC)[C@H](O)C[C@H](OC)[C@]34[C@@H]5C[C@]6(O)[C@H](OC(=O)c7ccccc7)[C@@H]5[C@@](O)([C@H]([C@H](OC)[C@H]23)[C@@H]14)[C@@H](O)[C@@H]6OC
inactive: [1] | [2] | [3] 1.58% | [4] 2.1% | [5] | [6] | [8]

C[C@H]1C(=O)O[C@H]2[C@H](O)[C@]34C5OC(=O)[C@]3(O[C@@H]3OC(=O)[C@H](O)C34[C@H](C(C)(C)C)[C@H]5O)C12O (some centres not stated)
inactive: [1] | [2] -8.69% | [3] | [4] | [5] | [6] inactive [at 17.4 µM] | [7] inactive [at 17.4 µM]

CCC(C)(OC(C)=O)C(=O)O[C@H]1[C@H](OC(C)=O)C[C@@H]2[C@@](C)([C@@H]3C[C@H]4C=CO[C@H]4O3)[C@H](C)C[C@H](OC(C)=O)[C@@]2(COC(C)=O)[C@@]12CO2 (some centres not stated)
inactive: [1] | [2] | [3] | [4] 8.14% | [5] | [6] inactive [at 17.4 µM] | [7] inactive [at 17.4 µM] | [8] inactive [at 17.4 µM]

CN(C)CCc1c[nH]c2ccc(CN3CCN(C)S3(=O)=O)cc12
inactive: [1] 3.29% | [2] -0.516% | [3] | [4] -6.8% | [5] | [7]

C=C(CO)C(=O)O[C@H]1C/C(C)=C/CC/C(CO)=C/[C@H]2OC(=O)C(=C)[C@H]12
inactive: [1] -2.43% | [2] -5.5% | [3] | [4] | [5] | [7]

CC(C)[C@@H](CN1CC[C@@](C)(c2cccc(O)c2)[C@@H](C)C1)NC(=O)[C@H]1Cc2ccc(O)cc2CN1
inactive: [1] | [2] -18.6% | [3] | [4] 4.16% | [5] | [6] | [7]

COc1ccccc1CN[C@H]1C2CCN(CC2)[C@H]1C(c1ccccc1)c1ccccc1
inactive: [1] | [2] -17% | [3] | [4] -8.54% | [5] | [6] | [7]

CC(CCc1ccc(O)cc1)O[C@@H]1O[C@H](CO[C@H]2OC[C@](O)(CO)[C@H]2O)[C@@H](O)[C@H](O)[C@H]1O (some centres not stated)
inactive: [1] | [2] | [3] | [4] 6.77% | [5] 3.14% | [6] inactive [at 17.4 µM] | [7] inactive [at 17.4 µM] | [8] inactive [at 17.4 µM]
